Reference: PubChem BioAssay
Values joined by “and” are separate entries in the source; they are usually repeats but may differ in a detail not shown here. Identical values can stand only once. Active and inactive are the calls of the source.

Columns and labels:
[1] = biological target: Albumin (Bos taurus) (UniProt P02769); test: compounds binding labelled BSA control protein – biochemical, small-molecule microarray, Alexa647 label, 635/667 nm fluorescence, artefact control for SMM control protein annotation, profiling panel (AID 1118); conditions: BSA-A647 binding, fluorescence 635 nm, higher = more signal;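 note: score merges 667 nm emission intensity and signal-to-noise per printed compound spot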
Chain of Albumin (Bos taurus) (P02769 whole entry, looked up): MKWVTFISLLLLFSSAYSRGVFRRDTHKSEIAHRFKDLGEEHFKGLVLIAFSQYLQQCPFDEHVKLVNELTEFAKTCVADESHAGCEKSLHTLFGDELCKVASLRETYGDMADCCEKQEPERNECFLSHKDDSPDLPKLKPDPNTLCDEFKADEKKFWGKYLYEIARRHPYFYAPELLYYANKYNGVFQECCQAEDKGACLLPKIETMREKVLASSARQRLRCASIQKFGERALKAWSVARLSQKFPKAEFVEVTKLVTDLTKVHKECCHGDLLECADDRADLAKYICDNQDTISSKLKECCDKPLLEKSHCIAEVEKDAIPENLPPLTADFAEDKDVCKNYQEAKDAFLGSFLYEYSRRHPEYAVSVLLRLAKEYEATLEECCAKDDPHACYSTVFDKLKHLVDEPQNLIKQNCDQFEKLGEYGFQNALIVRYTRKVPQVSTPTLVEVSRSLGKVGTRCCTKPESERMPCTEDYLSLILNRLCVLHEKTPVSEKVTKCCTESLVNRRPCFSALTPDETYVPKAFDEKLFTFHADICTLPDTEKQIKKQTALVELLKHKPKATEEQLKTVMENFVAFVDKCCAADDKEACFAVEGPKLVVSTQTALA

[2] = probe aXIP binding to arrayed compounds – biochemical, NeuroSMM set, 635/667 nm fluorescence, primary screen (AID 1119); conditions: small-molecule microarray, higher = more signal, called active from +8 up or from −8 down;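 note: probe is the protein aXip251-270 applied at 1 µg/mL to compound-printed slides; binding of probe to printed compounds measured as 667 nm fluorescence plus signal to noise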
[3] = probe aNOTCH3 binding on compound microarray – biochemical, small-molecule microarray, 635/667 nm fluorescence, primary screen (AID 1120); conditions: higher = more signal;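 note: probe is a biotin-tagged antibody raised against NOTCH3 rather than NOTCH3 protein; score merges spot fluorescence near 667 nm with spot signal to noise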
[4] = probe aNOTCH2 binding on compound microarray – biochemical, small-molecule microarray, 635/667 nm fluorescence, primary screen (AID 1121); conditions: higher = more signal;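 note: score merges feature fluorescence read at 667 nm with its signal to noise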
[5] = biological target: Carbonic anhydrase 2 (Homo sapiens) (UniProt P00918); test: compounds binding carbonic anhydrase 2 – biochemical, small-molecule microarray, Alexa647-labelled CAII, profiling panel (AID 1122); conditions: CAII-A647 binding fluorescence, higher = more signal
[6] = COS7 lysate on small-molecule microarray, probe aHis, 635 nm (AID 1123); conditions: COS7 cell lysate, fluorescence, higher = more signal;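 note: z-score combines 667nm fluorescence intensity with signal-to-noise per printed compound spot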
[7] = probe aLAP1 signal on lysate-treated microarray – cell lysate, small-molecule microarray, COS7 lysate, primary screen (AID 1124); conditions: probe aLAP1, fluorescence, higher = more signal;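 note: lysate comes from COS7 cells expressing LAP1 and is applied at 0.3 µg/mL; score merges spot fluorescence near 667 nm with signal-to-noise over triplicate slides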
[8] = tested on: Sam68 (KHDRBS1); test: compounds binding KHDRBS1 protein – biochemical, small-molecule microarray, 635 nm fluorescence, primary screen (AID 1125); conditions: higher = more signal;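 note: score merges 667 nm channel intensity with signal to noise over triplicate slides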
[9] = tested on: Chordin-like protein 2 (CHRDL2); test: compounds binding chordin-like 2 – biochemical, small-molecule microarray, 635 nm fluorescence, primary screen (AID 1126); conditions: fluorescence 635 nm, higher = more signal;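 note: printed compound slides probed with Chrdl2 protein at 4 µg/mL for 1 h at 4 C; score merges 667 nm emission intensity with signal to noise over three replicate slides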
[10] = biological target: Concanavalin-A (Canavalia ensiformis) (UniProt P02866); test: compounds binding concanavalin A lectin – biochemical, small-molecule microarray, Alexa647 label, 635 nm, artefact control for SMM control protein annotation, primary screen (AID 1127); conditions: ConA-A647 binding fluorescence, higher = more signal;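 note: z combines 667 nm emission intensity with signal-to-noise across three replicate slides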
Chain of Concanavalin-A (Canavalia ensiformis) (P02866 whole entry, looked up): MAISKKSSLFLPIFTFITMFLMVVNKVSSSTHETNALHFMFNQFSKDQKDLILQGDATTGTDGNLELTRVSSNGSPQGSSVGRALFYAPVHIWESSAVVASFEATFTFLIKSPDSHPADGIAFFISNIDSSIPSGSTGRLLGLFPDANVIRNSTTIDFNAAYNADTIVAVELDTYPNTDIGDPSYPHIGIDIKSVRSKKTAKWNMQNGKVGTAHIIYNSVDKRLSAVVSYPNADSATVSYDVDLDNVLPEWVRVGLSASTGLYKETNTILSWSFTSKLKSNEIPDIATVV

[11] = compounds binding Alexa647 anti-His antibody – biochemical, small-molecule microarray, 635 nm fluorescence, artefact control for SMM control protein annotation, primary screen (AID 1128); conditions: higher = more signal;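 note: score merges feature fluorescence with signal-to-noise for each printed compound spot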
[12] = tested on: Human papillomavirus type 1a E7 protein (residues 1-88); test: HPV1a E7 small-molecule binders, primary screen, biochemical, small-molecule microarray, residues 1-88, 635 nm (AID 1129); conditions: small-molecule microarray binding, fluorescence 635 nm; higher = more signal
[13] = biological target: Focal adhesion kinase 1 (Homo sapiens) (UniProt Q05397); test: PTK2 protein binding on printed compound slides – biochemical, small-molecule microarray, 635/667 nm fluorescence, BSA, DTT, primary screen (AID 1130); conditions: 635 nm fluorescence, higher = more signal;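 note: composite of spot emission at 667 nm and signal to noise over triplicate slides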
Chain of Focal adhesion kinase 1 (Homo sapiens) (Q05397 whole entry, looked up): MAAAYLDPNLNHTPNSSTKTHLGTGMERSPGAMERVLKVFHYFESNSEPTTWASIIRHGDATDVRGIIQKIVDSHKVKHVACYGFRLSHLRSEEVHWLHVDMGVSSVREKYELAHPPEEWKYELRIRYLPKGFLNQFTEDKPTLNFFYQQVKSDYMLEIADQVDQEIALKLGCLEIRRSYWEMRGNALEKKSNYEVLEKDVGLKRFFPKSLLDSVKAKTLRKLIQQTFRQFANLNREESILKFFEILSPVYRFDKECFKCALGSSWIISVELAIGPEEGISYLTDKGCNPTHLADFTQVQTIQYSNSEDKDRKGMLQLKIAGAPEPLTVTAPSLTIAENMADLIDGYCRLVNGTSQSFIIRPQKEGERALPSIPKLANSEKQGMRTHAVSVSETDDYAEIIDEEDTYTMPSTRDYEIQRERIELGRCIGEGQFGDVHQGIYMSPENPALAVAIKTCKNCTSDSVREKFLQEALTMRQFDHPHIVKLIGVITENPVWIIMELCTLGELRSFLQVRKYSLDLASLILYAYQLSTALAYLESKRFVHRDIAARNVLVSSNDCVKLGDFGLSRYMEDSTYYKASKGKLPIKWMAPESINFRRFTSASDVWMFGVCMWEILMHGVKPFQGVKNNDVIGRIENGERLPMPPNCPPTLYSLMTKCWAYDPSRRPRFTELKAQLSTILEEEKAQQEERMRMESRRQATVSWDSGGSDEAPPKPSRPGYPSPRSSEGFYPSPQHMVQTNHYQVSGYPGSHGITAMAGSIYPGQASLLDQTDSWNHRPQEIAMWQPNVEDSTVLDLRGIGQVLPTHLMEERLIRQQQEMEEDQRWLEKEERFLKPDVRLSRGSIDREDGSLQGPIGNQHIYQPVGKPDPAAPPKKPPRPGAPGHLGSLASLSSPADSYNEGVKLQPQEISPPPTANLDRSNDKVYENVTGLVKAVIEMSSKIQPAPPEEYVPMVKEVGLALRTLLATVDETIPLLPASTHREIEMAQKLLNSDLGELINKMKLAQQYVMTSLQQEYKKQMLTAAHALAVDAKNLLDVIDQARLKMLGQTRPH

[14] = tested on: Fibrinogen (Alexa647-labelled); test: Alexa647-fibrinogen binding to printed small molecules – biochemical, small-molecule microarray, 635/667 nm fluorescence, artefact control for SMM control-protein annotation, profiling panel (AID 1131); conditions: fibrinogen-A647 binding fluorescence, higher = more signal;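 note: z-score merges 667 nm fluorescence with per-spot signal-to-noise over triplicate slides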
[15] = biological target: Follistatin (Homo sapiens) (UniProt P19883); test: FST protein binding to printed compounds – biochemical, small-molecule microarray, 635/667 nm fluorescence, primary screen (AID 1132); conditions: 635 nm fluorescence, higher = more signal
Chain of Follistatin (Homo sapiens) (P19883 whole entry, looked up): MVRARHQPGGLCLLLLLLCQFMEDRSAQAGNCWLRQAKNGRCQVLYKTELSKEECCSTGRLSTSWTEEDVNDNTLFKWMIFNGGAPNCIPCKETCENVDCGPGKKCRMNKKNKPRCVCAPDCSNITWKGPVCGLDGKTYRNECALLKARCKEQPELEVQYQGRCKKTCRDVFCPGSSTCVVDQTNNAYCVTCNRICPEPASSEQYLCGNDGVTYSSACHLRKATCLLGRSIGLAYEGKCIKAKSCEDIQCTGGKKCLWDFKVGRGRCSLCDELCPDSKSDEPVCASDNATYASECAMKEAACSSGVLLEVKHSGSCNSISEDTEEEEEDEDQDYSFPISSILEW

[16] = biological target: Fibroblast growth factor 2 (Homo sapiens) (UniProt P09038); test: basic fibroblast growth factor binding to printed compounds – biochemical, small-molecule microarray, 635/667 nm fluorescence, primary screen (AID 1133); conditions: FGF2, fluorescence 635/667, higher = more signal
Chain of Fibroblast growth factor 2 (Homo sapiens) (P09038 whole entry, looked up): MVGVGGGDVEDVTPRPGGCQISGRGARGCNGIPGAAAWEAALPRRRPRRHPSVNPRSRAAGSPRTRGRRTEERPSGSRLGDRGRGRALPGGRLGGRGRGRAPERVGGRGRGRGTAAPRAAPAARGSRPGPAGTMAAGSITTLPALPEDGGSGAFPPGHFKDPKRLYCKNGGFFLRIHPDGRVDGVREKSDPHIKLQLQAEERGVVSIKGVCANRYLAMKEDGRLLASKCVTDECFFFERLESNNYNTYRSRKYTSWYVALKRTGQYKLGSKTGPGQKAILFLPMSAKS

[17] = JC-1 mitochondrial potential readout, lung cancer cells – cell-based, A549, JC-1 fluorescence, basal, 24 h, 100 nL, profiling panel (AID 1138); conditions: higher = more signal;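 note: A549 lung adenocarcinoma cells under basal conditions with no added stimulus; test concentration not given here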
[18] = tested on: Lefty1; test: Lefty1 protein binding to printed compounds – biochemical, small-molecule microarray, 635/667 nm fluorescence, primary screen (AID 1139); conditions: fluorescence 635/667, higher = more signal
[19] = tested on: wheat germ agglutinin (Triticum aestivum), Alexa647-labelled; test: Alexa647-WGA lectin binding to printed small molecules – biochemical, small-molecule microarray, 635/667 nm fluorescence, artefact control for SMM control-protein annotation, profiling panel (AID 1140); conditions: WGA-A647 binding, 635 nm fluorescence, higher = more signal;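 note: score merges 667 nm feature emission with signal to noise over triplicate slides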
[20] = biological target: Luciferin 4-monooxygenase (Photinus pyralis) (UniProt P08659); test: inhibition of purified Photinus pyralis luciferase – biochemical, luminescence, purified enzyme, 2006 set, primary screen (AID 1141); conditions: purified firefly luciferase, SteadyGlo luminescence, 30 min; higher = more signal, called active from +8 up or from −8 down;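 note: cell-free assay with purified firefly luciferase at 100 ng per well in PBS; test concentration not given here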
Chain of Luciferin 4-monooxygenase (Photinus pyralis) (P08659 whole entry, looked up): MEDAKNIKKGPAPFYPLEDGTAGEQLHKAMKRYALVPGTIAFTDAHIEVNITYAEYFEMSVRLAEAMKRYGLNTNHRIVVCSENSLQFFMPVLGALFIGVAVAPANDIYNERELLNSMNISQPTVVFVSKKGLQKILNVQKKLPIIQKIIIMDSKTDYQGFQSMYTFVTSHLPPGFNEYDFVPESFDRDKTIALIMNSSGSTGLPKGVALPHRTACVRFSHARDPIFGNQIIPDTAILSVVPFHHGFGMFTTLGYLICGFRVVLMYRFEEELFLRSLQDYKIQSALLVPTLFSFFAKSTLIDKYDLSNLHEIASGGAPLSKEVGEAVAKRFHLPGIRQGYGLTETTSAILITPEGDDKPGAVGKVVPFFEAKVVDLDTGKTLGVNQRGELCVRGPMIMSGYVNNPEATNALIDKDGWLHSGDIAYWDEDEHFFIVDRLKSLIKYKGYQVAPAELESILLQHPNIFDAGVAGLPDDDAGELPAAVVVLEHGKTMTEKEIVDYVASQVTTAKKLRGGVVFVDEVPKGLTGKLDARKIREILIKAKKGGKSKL

SMILES | composite z-score [1] | composite Z-score [2] | composite z-score [3] | composite z-score [4] | composite z-score [5] | composite z-score [6] | composite z-score [7] | composite z-score [8] | composite z-score [9] | composite z-score [10] | composite z-score [11] | composite z-score [12] | composite z-score [13] | composite z-score [14] | composite z-score [15] | composite z-score [16] | z-score [17] | composite z-score [18] | composite z-score [19] | z-score [20]
CO[C@H]1COC(=O)CC=C[C@H](C)[C@H](OC)COC(=O)[C@@H](C)COC(=O)CC=C[C@@H]1C | -0.774 and -0.721 | 0.606 (inactive) and -0.054 (inactive) | -0.0984 and -0.0932 | -0.153 and -0.14 | -0.173 and -0.455 | -0.315 and -0.798 | -0.497 and -0.561 | 0.467 and 0.0015 | 1.16 and 0.85 | -0.413 and -1.52 | 0.155 and -0.15 | 0.151 and -0.833 | 0.445 and -0.105 | -0.77 and -1.28 | 1.13 and 0.8 | 0.651 and 0.402 | 0.597 and 1.4 | 0.914 and 0.398 | -0.464 and -0.424 | -0.882 (inactive) and -1.16 (inactive)
CCOC(=O)c1ccc(NC(=O)O[C@H]2[C@H](OC(=O)Nc3ccccc3)[C@H](OC(=O)Nc3ccccc3)[C@@H](OC)O[C@@H]2CO)cc1 | 0.783 and 0.754 | 1.13 (inactive) and 0.14 (inactive) | 0.583 and 0.228 | 0.121 and -0.0858 | 0.46 and 0.771 | 2.66 and 2.3 | 0.708 and 1.11 | 1.31 and 1.3 | 0.292 and 0.142 | 1.19 and 1.15 | 1.27 and 1.9 | 1.21 and 1.23 | 0.495 and 1.09 | 0.982 and 0.709 | 1.27 and 1.31 | 1.19 and 0.806 | -0.469 and -0.781 | 0.551 and 1.15 | 0.96 and 1.22 | 0.197 (inactive) and -0.2 (inactive)
CCCNC(=O)OC[C@H]1O[C@H](CCON=C(C)CCC(=O)OC[C@H]2O[C@H](C#Cc3ccccc3)C=C[C@@H]2Oc2ccc(C)cc2)C=C[C@@H]1Oc1ccc(OC)cc1 | -0.22 | 0.212 (inactive) | -0.158 | -0.141 | -0.29 | -0.324 | -0.141 | -1.22 | -0.288 | 0.154 | 0.0888 | -0.216 | -0.17 | -0.185 | -0.437 | -0.251 | -0.611 | 0.0233 | -0.26 | 1.41 (inactive)
COC(=O)[C@H](C)NC(=O)CCC1CC(OC(=O)NCCc2ccc(F)cc2)CC2(CCCC(COC(=O)NCCCN3CCCC3=O)O2)O1 (stereo not given in full) | 0.171 | 2.06 (inactive) | 0.0159 | 0.666 | 0.194 | 0.275 | 0.0736 | 1.3 | 0.407 | 1.07 | 0.944 | 1.17 | 0.534 | 0.872 | 1.03 | 1.3 | -0.498 | 1.55 | 0.526 | 0.824 (inactive)
CCOC(=O)c1ccc(NC(=O)O[C@H]2[C@H](OC(=O)Nc3ccccc3)[C@@H](OC(=O)Nc3ccccc3)[C@@H](OC)O[C@@H]2CO)cc1 | 0.905 and 0.893 | 1.09 (inactive) and 0.682 (inactive) | 0.228 and 0.318 | 0.0149 and -0.0131 | 0.527 and 0.688 | 2.63 and 1.91 | 0.336 and 0.278 | 1.31 | -0.193 and -0.279 | 1.23 and 1.17 | 2.39 and 2.88 | 1.26 and 1.28 | 1.78 and 0.545 | 1 | 1.2 and 1.4 | 0.601 and 1.59 | -1.02 and -1.32 | 0.88 and 1.51 | 1.32 and 1.12 | -0.427 (inactive) and -0.249 (inactive)
C=CCN(C(=O)C1N(c2ccc(CCO)cc2)C(=O)C2C(C(=O)O)C3C=CC21O3)c1ccc(OC)cc1 (stereo not given) | -0.326 and -0.0621 | -0.177 (inactive) and -0.773 (inactive) | -0.285 and -0.585 | -0.14 and -0.0932 | 0.93 and 0.471 | -0.188 and -0.412 | -0.0393 and -0.133 | 0.0118 and -1.55 | -0.726 and -2.53 | 0.287 and -1.64 | 0.0218 and -0.668 | -0.304 and -0.769 | 0.0134 and -1.17 | -0.369 and -1.3 | -0.697 and -0.794 | -1.24 and -1.75 | -0.742 and -0.718 | -0.708 and -0.967 | 0.0183 and -0.967 | -0.622 (inactive) and 2.07 (inactive)
CON(C)C(=O)c1nnc2c3ccccc3n(S(=O)(=O)c3ccc(C)cc3)c2n1 | 0.622 and 0.0016 | 0.891 (inactive) and 0.79 (inactive) | -0.0111 and 0.211 | -0.104 and -0.109 | 0.393 and 0.481 | 0.19 and 1 | 0.101 and 0.208 | 0.41 and 1.3 | 0.828 and 0.553 | 1.1 and 1.14 | 0.397 and 0.647 | 0.836 and 1.11 | 0.323 and 0.0633 | 0.88 and 0.578 | 0.229 and 0.552 | 0.43 and 1.31 | 0.551 and 0.105 | 0.273 and 0.757 | 0.184 and 0.328 | -0.251 (inactive) and -0.0743 (inactive)
CCOC(=O)NN=C1C[C@@H](O)[C@@H](O)[C@@H]2[C@@H]3C(=O)N(Cc4ccccc4)C(=O)[C@@H]3CC[C@@H]12 | -0.0904 | 0.182 (inactive) | -0.166 | -0.135 | -0.0916 | -0.381 | 0.0195 | 0.254 | 0.772 | 0.42 | 0.82 | 0.561 | -0.118 | 0.669 | 0.408 | 0.371 | -0.222 | 0.665 | 0.0775 | 0.66 (inactive)
COC(=O)C1=C(C)N(Cc2ccccc2)C2=C3C(=O)N(c4ccccc4)C(=O)[C@@H]3[C@@](O)(C(=O)OC)C(=O)N2[C@@H]1c1ccccc1 | 0.361 and 0.207 | 0.0519 (inactive) and 0.0894 (inactive) | 0.236 and 0.116 | -0.0767 and -0.101 | 0.46 and 0.7 | 0.241 and 0.608 | 0.171 and 0.983 | 0.462 and 1.13 | 0.513 and 0.402 | -0.196 and 0.475 | 0.387 and 0.668 | 0.186 and 1.1 | 0.14 and 0.113 | 0.212 and 0.393 | 0.988 and 0.726 | 1.63 and 0.5 | 0.895 and 1.76 | 0.823 and 0.745 | 0.0882 and 0.764 | -0.471 (inactive) and -1.33 (inactive)
Cc1ccc(S(=O)(=O)N[C@H]2COC(=O)[C@@H](C)COC(=O)[C@H](C)NC(=O)CC=C[C@H]2C)cc1 | -0.965 | 1.17 (inactive) | -0.0931 | -0.14 | -0.338 | -0.49 | -0.34 | 0.122 | 0.954 | -0.681 | -0.293 | -0.336 | -0.295 | -0.343 | 0.162 | 1.09 | 0.637 | 0.72 | -0.634 | -0.402 (inactive)
